A word on the inhibition: it is the drop in the measured response relative to a control, in per cent.

SMILES strings stand for the structures. Calls of active or inactive are those of the source.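 How the source made its calls: active means inhibition above 20% together with a positive visual image hit; inconclusive means visual image hit but inhibition not above 20%; inactive means no visual image hit.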

Consider 40 compounds from PubChem BioAssay.

The test is described as follows: inhibitors of TNFa-induced NFkB p65 translocation, primary screen, imaging, HUVEC, MLSMR starter and 10KST1 sets (AID 438).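 Further: compound added about 3h40 before a 20 min TNFalpha stimulation.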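 On inhibition: signal is the nuclear over cytoplasmic p65 intensity ratio per well.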 The following applies: HUVEC TNFa-induced p65 nuclear translocation; cell count: measured here: nuclei count (cytotoxicity indicator), at 2.08 µM; inhibition: at 2 µM, stronger effect = higher value, 0% TNFa-plus-vehicle, 100% no-TNFa wells.
For `CC(C)(C)NC(=O)CSc1nnc(-c2ccccn2)n1-c1ccccc1`, the inhibition was -10.6% (inactive) and the cell count turned out to be 588.
In the same order, the values of `O=C(COC(=O)c1cncc(Br)c1)NCCC1=CCCCC1` are -7.6% (inactive) and 555.
Turning to `COc1ccc(S(=O)(=O)Nc2ccccc2OC)cc1C`, the cell count turned out to be 471 and the inhibition was -3.3% (inactive).
As to `Nc1nc2n(n1)C(c1cccc(Br)c1)CC(c1ccc(F)cc1)N2` (stereo not given), the inhibition is -6.1% (inactive) and the cell count stood at 886.
`O=C(NC1CCCCC1)N(Cc1ccccc1)Cc1ccco1`: the cell count came out at 482 and the inhibition was 6.5% (inactive).
As for `O=C(O)CCn1[nH]c(=O)ccc1=O`, the inhibition was 6.8% (inactive) and the cell count stood at 172.
In the same order, the values of `COc1ccc(C(=O)Nc2ccccc2C(=O)NCCN2CCOCC2)cc1` are -2.2% (inactive) and 462.
The matching figures for `CCc1ccccc1NC(=O)CCc1nc(-c2ccc(C)cc2)no1`: -1% (inactive) and 415.
In the same order, the values of `Cc1cc(NS(=O)(=O)c2ccc(NC(=O)Nc3ccc4c(c3)OCO4)cc2)no1` are -10.7% (inactive) and 599.
`CCOC(=O)c1ccc(NC(=O)CSCc2ccco2)cc1`: the cell count came out at 680 and the inhibition is -1.5% (inactive).
Turning to `Cc1cc(NC(=O)CSc2nccn2-c2ccc(F)cc2)no1`, the cell count worked out at 433 and the inhibition is -0.3% (inactive).
The matching figures for `O=C(COC(=O)C1CC1)c1c[nH]c2ccccc12`: 468 and 4.3% (inactive).
In the same order, the values of `O=C(CCS(=O)(=O)c1cccc2nonc12)Nc1cccc2c1CCCC2` are 500 and -1.9% (inactive).
Take `COc1cccc(NC(=O)N(Cc2ccco2)C(C)c2cccs2)c1` (stereo not given): the cell count came out at 734 and the inhibition was -12.7% (inactive).
Regarding `Cc1csc2ncc(C(=O)N3CCc4ccccc43)c(=O)n12`, the inhibition is 5.3% (inactive) and the cell count worked out at 601.
The matching figures for `c1ccc(-c2ccccc2OCCn2cncn2)cc1`: -12.5% (inactive) and 780.
Take `COc1ccc(NC(=O)CN(c2ccc(C)cc2)S(C)(=O)=O)c(OC)c1`: the cell count is 498 and the inhibition is 10.1% (inactive).
The matching figures for `O=C(OCC(=O)N1CCCC1)c1ccccc1OCc1ccccc1`: 576 and -10.8% (inactive).
The matching figures for `Cc1cc(NS(=O)(=O)c2ccc(NC(=O)COc3ccccc3C(C)C)cc2)no1`: 579 and -12.7% (inactive).
In the case of `CCN(CC)c1ccc(NC(=O)CN2CCN(CC(=O)Nc3ccccc3F)CC2)cc1`, the inhibition is 3.1% (inactive) and the cell count is 348.
Regarding `COc1cc2[nH]c(=O)c(C(=O)NCCCN3CCCCC3)c(O)c2cc1OC`, the inhibition is -24.5% (inactive) and the cell count stood at 637.
As to `Cn1c(NC(=O)c2ccccc2NC(=O)C(C)(C)C)nc2ccccc21`, the cell count is 704 and the inhibition was -3.2% (inactive).
Take `O=c1[nH]c2sc3c(c2c2nncn12)CCCC3`: the cell count is 420 and the inhibition is 11.2% (inactive).
On to `Cc1nnc(SCC(=O)NCCN2C(=O)CSC2=O)s1`, for which the inhibition was 2.2% (inactive) and the cell count is 413.
As for `Cc1ccc(-c2nn(C)c(=O)c3ccccc23)cc1S(=O)(=O)NCCN1CCOCC1`, the inhibition is 5% (inactive) and the cell count was found to be 325.
Regarding `COc1cccc(Oc2cn[nH]c2-c2ccc(O)cc2O)c1`, the inhibition is 10.2% (inactive) and the cell count stood at 361.
In the case of `COc1ccc(CCNC(=O)CCN2C(=O)C3CC=CCC3C2=O)cc1OC` (stereo not given), the inhibition was -1.1% (inactive) and the cell count turned out to be 308.
In the same order, the values of `c1ccc(-c2nnc(-c3ccco3)n2-c2ccccc2)cc1` are 4.1% (inactive) and 383.
As to `CCCCCCC1/C(=N/O)CCC1C(=O)OC` (stereo not given), the cell count was found to be 656 and the inhibition was -7.7% (inactive).
In the same order, the values of `CCOc1ccc2[nH]c(=O)c(C(c3nnnn3Cc3ccco3)N3CCC(C)CC3)cc2c1` (stereo not given) are 218 and 0.8% (inactive).
The matching figures for `CCS(=O)(=O)N1CCC(C(=O)NC2CCCCCCC2)CC1`: 649 and -9.4% (inactive).
In the same order, the values of `Cc1occc1C(=O)Nc1nnc(C2CCCCC2)s1` are 356 and 7.6% (inactive).
`NC(=O)c1ccccc1NC(=O)CN1CCOCC1`: the cell count came out at 658 and the inhibition was -24.7% (inactive).
For `CCOC(=O)C(CC)n1nc(C)n2c(cc3sccc32)c1=O` (stereo not given), the cell count amounted to 526 and the inhibition is 7.7% (inactive).
In the same order, the values of `Cc1ccc(-c2noc(CCC(=O)N3CCN(c4cccc(C(F)(F)F)c4)CC3)n2)cc1` are 647 and 7.6% (inactive).
For the compound `Cc1cc(Br)ccc1NC(=O)CNC(=O)CSc1n[nH]c(N)n1`, the cell count was determined as 390 and the inhibition is -12.1% (inactive).
In the same order, the values of `O=C(C1CCCN(S(=O)(=O)c2cnc[nH]2)C1)N1CCN(c2ccc(Cl)cc2)CC1` (stereo not given) are 566 and 8% (inactive).
In the same order, the values of `Cc1ccc(CCSCC(=O)O)cn1` are 174 and 4.9% (inactive).
For `CCCc1nnc(NC(=O)CCC(=O)N2CCN(CCOc3ccc(C)cc3)CC2)s1`, the cell count came to 480 and the inhibition was -5.6% (inactive).
The matching figures for `CN1CCC(NC(=O)c2cccs2)CC1`: 575 and 8.5% (inactive).
